EWS-Fli inh: EWS/Fli-driven NR0B1 reporter inhibitors, primary screen, A673 cells, NR0B1 luciferase, luminescence, MLPCN library. 0.67% of 350,000 active. inhibition, % at 12.6 µM. AID 651661, 2012. viability-normalised;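 active = mean inhibition of at least 50% after viability correction, with every replicate also passing that limit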;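 also: firefly luciferase signal divided by Alamar Blue viability fluorescence both relative to DMSO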
LMP1 NFkB inh: EBV LMP1-driven NF-kappaB luciferase reporter inhibitors, primary screen, cell-based, luminescence, single point. 0.69% of 350,000 active. inhibition, % at 12.5 µM. LMP1-induced NF-kappaB luciferase reporter cells; in the data active = inhibition above about 41%
LGR2 antag: inhibitors of bursicon-induced LGR2 CRE-luciferase signal, primary screen, cell-based, HEK293, CRE-luciferase reporter, bursicon stimulation; Drosophila bursicon receptor LGR2 (rickets); bursicon-stimulated, 4 h; inhibition, % at 9.99 µM; 0.35% of 380,000 active; AID 720647, 2013;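 active = drop in luminescence signal, shown as inhibition above about 50% in the replicate tests, limit read from the data, passing the limit was not always enough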;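 also: agonist challenge used bursicon conditioned medium at about half maximal strength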
TWEAK Fn14 block: inhibitors of TWEAK-Fn14 signaling, primary screen, luciferase reporter cells, uHTS; TWEAK-stimulated Fn14 reporter cells, luciferase luminescence, 8 h; inhibition, % at 10 µM; 2% of 360,000 active; AID 1159606, 2016; in the data active = inhibition above about 50%
TROY signal inh: inhibitors of TROY-driven NF-kB signaling, primary screen, Q293 LMP1-TROYcd cells, NF-kB luciferase, uHTS. Q293 LMP1-TROYcd NF-kB luciferase reporter, 4 h. inhibition, % at 10 µM. 0.98% of 360,000 active. AID 1347056, 2019;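 active = compounds whose plate-normalised and pattern-corrected inhibition of the luciferase reporter signal at the single screening dose is 50% or more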
Large screens that a line does not name were inactive. Compounds with a hit are over-represented: about 2.5% of the library has one in this group of screens.

S=C(NC12CC3CC(CC(C3)C1)C2)N1CCOCC1	none
Cc1cccc(NC(=O)Nc2ccc(Cl)c(Cl)c2)n1	TWEAK Fn14 block 58
Cc1ccc(S(=O)(=O)N(C)C[C@H]2OCCCC[C@@H](C)Oc3ccc(NS(=O)(=O)c4ccc(F)cc4)cc3C(=O)N([C@@H](C)CO)C[C@H]2C)cc1	none (no result: LMP1 NFkB inh, TWEAK Fn14 block, TROY signal inh)
C/C=C/c1ccc([C@@H]2[C@H](CN(C)S(=O)(=O)c3ccccc3)N[C@@H]2CO)cc1	none (no result: LMP1 NFkB inh, TWEAK Fn14 block, TROY signal inh)
Cc1cc(OCC(=O)Nc2ccc(N3CCN(C(=O)c4ccco4)CC3)cc2)cc(C)c1Cl	TWEAK Fn14 block 52, TROY signal inh 52
C[C@H]1CN([C@@H](C)CO)S(=O)(=O)c2ccc(-c3cncnc3)cc2O[C@@H]1CN(C)C(=O)Cc1ccccc1	none (no result: LMP1 NFkB inh, TWEAK Fn14 block, TROY signal inh)
CCN1CCN(Cc2ccc(NC(=O)c3cc(NC(=O)c4cncc(-c5ccc(C#N)cc5)c4)cc(OC)c3)cc2C(F)(F)F)CC1	none
O=C(c1cc(-c2ccccc2Cl)on1)N1CCCC1	LGR2 antag inconclusive, TWEAK Fn14 block 70
CNC(=O)COC(=O)c1ccccc1C(=O)c1ccc(Cl)c([N+](=O)[O-])c1	LGR2 antag 102, TWEAK Fn14 block 101, TROY signal inh 74
O=C(Oc1ccc(/C=N/Nc2ccccc2)cc1)c1ccccc1	none (no result: EWS-Fli inh, LGR2 antag)
CCc1ccc(S(=O)(=O)/N=C2/C=C(Sc3ncn[nH]3)C(=O)c3ccccc32)cc1	TWEAK Fn14 block 96, TROY signal inh 60 (no result: EWS-Fli inh, LGR2 antag)
CCN1CCN(Cc2ccc(NC(=O)c3ccc(C)c(NC(=O)c4nccnc4N)c3)cc2C(F)(F)F)CC1	LMP1 NFkB inh 57
O=C(Nc1nc2ccccc2[nH]1)c1cccc(F)c1	none
CC(C)NC(=O)Nc1ccc2c(c1)CC(=O)N([C@H](C)CO)C[C@H](C)[C@@H](CN(C)C(=O)Nc1ccc3c(c1)OCO3)O2	none (no result: LMP1 NFkB inh, TWEAK Fn14 block, TROY signal inh)
Oc1ccccc1N1CCN(c2ncnc3scc(-c4ccc(F)cc4)c23)CC1	none
COc1ccc2c3c(n(C)c2c1)[C@H](CO)N(C(=O)NC(C)C)CC31CN(C(=O)NC(C)C)C1	none (no result: LMP1 NFkB inh, TWEAK Fn14 block, TROY signal inh)
c1ccc2c(c1)oc1c(Nc3ccc4c(c3)OCCO4)ncnc12	TWEAK Fn14 block 67
COc1cc(/C=C2\CC/C(=C\c3cc(OC)c(O)c(OC)c3)C2=O)cc(OC)c1O	TWEAK Fn14 block 80 (no result: LGR2 antag)
Brc1ccc(-c2ncc(-c3ccccc3)cn2)cc1	TWEAK Fn14 block 52 (no result: EWS-Fli inh, LGR2 antag)
COc1cccc(CNc2ncc(C(=O)Nc3cc(OC)c(OC)c(OC)c3)c(C)n2)c1	EWS-Fli inh 52
COc1ccc(NC(=O)N(C)C[C@@H]2Oc3ccc(NS(=O)(=O)c4ccc(C)cc4)cc3CC(=O)N([C@@H](C)CO)C[C@@H]2C)cc1	none (no result: LMP1 NFkB inh, TWEAK Fn14 block, TROY signal inh)
O=C1CCC(c2ccccc2)c2ccccc21 (configuration not stated)	none (no result: LMP1 NFkB inh)
Cc1ccccc1Cn1nnc(-c2ccc3c(c2)OCO3)n1	TWEAK Fn14 block 80 (no result: EWS-Fli inh, LGR2 antag)
C[C@H]1CN([C@@H](C)CO)C(=O)c2cc(C#CCN(C)C)cnc2O[C@@H]1CN(C)C(=O)NC1CCCC1	none (no result: LMP1 NFkB inh, TWEAK Fn14 block, TROY signal inh)
COc1ccc(/C=N/Nc2ncnc3sc(C)c(C)c23)cc1	none (no result: EWS-Fli inh)
O=C([C@@H]1[C@@H](CO)[C@@H]2Cn3c(cccc3=O)[C@@H]2N1CC1CCCCC1)N1CCOCC1	none (no result: LMP1 NFkB inh, TWEAK Fn14 block, TROY signal inh)
CCOc1ccc(-c2nnc(SCC(=O)Nc3cc(C)on3)o2)cc1	EWS-Fli inh 65
C(=C\c1ccccc1)/CN1CCN(C(c2cc3ccccc3o2)c2nnnn2-c2ccc3c(c2)OCCO3)CC1 (configuration not stated)	TWEAK Fn14 block 69 (no result: LMP1 NFkB inh)
Cc1cccc(C)c1NS(=O)(=O)c1ccc(NC(=O)c2ccc(Cl)c([N+](=O)[O-])c2)cc1	TWEAK Fn14 block 87, TROY signal inh 68
CCCc1c(C(=O)Nc2ccc(N3CCOCC3)cc2)cnn1-c1ccccc1	none
CCOC(=O)c1sc(NC(=O)c2ccc(S(=O)(=O)N3CCCCC3)cc2)nc1-c1ccccc1	TWEAK Fn14 block 71 (no result: EWS-Fli inh)
C[C@H](CO)N1C[C@H](C)[C@H](CN(C)Cc2cccc(F)c2)Oc2ncc(C#C[C@@H](C)O)cc2C1=O	none (no result: LMP1 NFkB inh, TWEAK Fn14 block, TROY signal inh)
CCCC(=O)Nc1ccc2c(c1)C(=O)N(C)[C@H]1CC[C@@H](CC(=O)NCCc3ccccc3)O[C@H]1CO2	none (no result: LMP1 NFkB inh, TWEAK Fn14 block, TROY signal inh)
OC1CCC(Nc2ccn3nc(-c4cccc(OCc5ccccc5)c4)cc3n2)CC1 (configuration not stated)	LGR2 antag 52 (no result: LMP1 NFkB inh)
C[C@H]1CCCCO[C@H](CN(C)C(=O)Nc2ccc3c(c2)OCO3)[C@@H](C)CN([C@@H](C)CO)C(=O)c2cc(NC(=O)C3CCCCC3)ccc2O1	none (no result: LMP1 NFkB inh, TWEAK Fn14 block, TROY signal inh)
O=C(Nc1ccc(N2CCN(C(=O)c3ccccc3)CC2)cc1)c1ccc([N+](=O)[O-])o1	EWS-Fli inh 66
O=C(C1CCCC1)N1CC2(C1)[C@@H](c1ccccc1)[C@H](CO)N2C(=O)CC1CC1	none (no result: LMP1 NFkB inh, TWEAK Fn14 block, TROY signal inh)
N#Cc1c(-c2ccccc2)nc(SCc2cccc(Cl)c2)[nH]c1=O	TROY signal inh 58
O=C(N/N=C/c1ccc([N+](=O)[O-])cc1)c1cc(-c2ccc3c(c2)OCO3)n[nH]1	none
CCOc1ccc(-c2csc(/C(C#N)=C\c3ccc(O)c([N+](=O)[O-])c3)n2)cc1	TWEAK Fn14 block 104, TROY signal inh 71 (no result: EWS-Fli inh)
CN(C)c1ccc(C(=O)OCc2ccccc2)cc1	none (no result: EWS-Fli inh, LGR2 antag)
O=C(Nc1nc(-c2ccc3c(c2)OCCO3)cs1)c1ccc(S(=O)(=O)N2CCCCC2)cc1	none (no result: EWS-Fli inh)
COc1cc(/C=N/NC(=O)c2sc(N)c(C#N)c2C)ccc1O	TWEAK Fn14 block 52 (no result: EWS-Fli inh)
O=C(Nc1ccc(N2CCN(C(=O)c3cccs3)CC2)c(Cl)c1)c1ccco1	none (no result: EWS-Fli inh)
COc1ccc(NC(=O)N(C)C[C@@H]2Oc3ncc(-c4ccc(F)cc4)cc3C(=O)N([C@H](C)CO)C[C@@H]2C)cc1	none (no result: LMP1 NFkB inh, TWEAK Fn14 block, TROY signal inh)
O=C1Nc2ccccc2SC1c1ccccc1 (configuration not stated)	none
O=C(NCC1CCCO1)c1cccc2c1C(=O)c1ccc(N3CCC(Cc4ccccc4)CC3)cc1S2(=O)=O (configuration not stated)	TWEAK Fn14 block 90, TROY signal inh 56 (no result: EWS-Fli inh, LGR2 antag)
C[C@@H]1CN([C@@H](C)CO)S(=O)(=O)c2ccc(C3=CCCCC3)cc2O[C@H]1CN(C)C(=O)c1ccc(F)cc1	none (no result: LMP1 NFkB inh, TWEAK Fn14 block, TROY signal inh)
COc1cccc(C(C)(O)c2nc(-c3cccc(C#N)c3)cs2)c1 (configuration not stated)	TWEAK Fn14 block 52 (no result: LMP1 NFkB inh)
CCOC(=O)C1CCN(C(C(=O)Nc2ccc3c(c2)OCCO3)c2ccccc2)CC1 (configuration not stated)	none (no result: EWS-Fli inh)
O=C(CSc1nc2c(cnn2-c2ccc(F)cc2)c(=O)[nH]1)N1N=C(c2cccs2)CC1c1ccc(F)cc1 (configuration not stated)	TWEAK Fn14 block 57, TROY signal inh 50 (no result: LMP1 NFkB inh)
Cc1ccc(C(=O)N/N=C(/CC(=O)c2cccs2)C(F)(F)F)cc1	TROY signal inh 53

Screening data: PubChem BioAssay, several laboratories
